Data on 17 compounds can be found in PubChem BioAssay.

Assay [1] has as its system Plasmodium falciparum Sir2 (PF13_0152, Sir2A). As to the kind of experiment: pfSir2 binders on small-molecule microarrays, primary screen, biochemical, small-molecule microarray, 635 nm fluorescence (AID 1098).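 Also: score merges spot fluorescence intensity with its signal-to-noise ratio.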 Particulars: small-molecule microarray binding, fluorescence 635 nm; higher = more signal.
Assay [2] can be described thus: small-molecule microarray binders of probe aDKK1, primary screen, biochemical, biotinylated probe, 635/667 nm fluorescence (AID 1099).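 Also: score merges 667nm spot fluorescence with signal to noise across triplicate slides; reference of the scale not given here.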 To be noted: higher = more signal.
Assay [3] is described as follows: small-molecule microarray binders of probe aCHRDL2, primary screen, biochemical, biotinylated probe, 635/667 nm fluorescence (AID 1100). To be noted: higher = more signal.
A short description of assay [4]: splicing luciferase reporter signal modulators, primary screen, spliceosome inhibition project, cell-based, HEK293, splice +/- reporter (AID 1101).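 Also: HEK293 cells carrying a splicing-competent luciferase reporter gene; test concentration not given here.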 Particulars: luminescence, 24 h, higher = more signal, called active from +8 up or from −8 down. For orientation: In a reporter assay the amount or activity of a reporter protein is the signal.
Assay [5] has as its target Fibroblast growth factor 10 (Homo sapiens) (UniProt O15520). Description: FGF10 binders on small-molecule microarrays, primary screen, biochemical, small-molecule microarray, 635 nm fluorescence (AID 1102). Particulars: FGF10 binding, fluorescence 635 nm, higher = more signal.
Assay [6] has as its system glycogen synthase kinase-3 (GSK3A per assay name; protocol says GSK3B). Description: GSK3 binders on small-molecule microarrays, primary screen, biochemical, small-molecule microarray, 635 nm fluorescence, GSK3A (AID 1103). Also: the record names both GSK3A and GSK3B. Particulars: small-molecule microarray binding, fluorescence 635 nm; higher = more signal.
The target in assay [7] is Epidermal growth factor receptor (Homo sapiens) (UniProt P00533). As to the kind of experiment: EGFR binders on small-molecule microarrays, primary screen, biochemical, small-molecule microarray, 635 nm fluorescence (AID 1104).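 Also: score merges 667 nm emission intensity with spot signal to noise over triplicate slides.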 To be noted: EGFR binding, higher = more signal.
Epidermal growth factor receptor (Homo sapiens), sequence (P00533 whole entry, looked up): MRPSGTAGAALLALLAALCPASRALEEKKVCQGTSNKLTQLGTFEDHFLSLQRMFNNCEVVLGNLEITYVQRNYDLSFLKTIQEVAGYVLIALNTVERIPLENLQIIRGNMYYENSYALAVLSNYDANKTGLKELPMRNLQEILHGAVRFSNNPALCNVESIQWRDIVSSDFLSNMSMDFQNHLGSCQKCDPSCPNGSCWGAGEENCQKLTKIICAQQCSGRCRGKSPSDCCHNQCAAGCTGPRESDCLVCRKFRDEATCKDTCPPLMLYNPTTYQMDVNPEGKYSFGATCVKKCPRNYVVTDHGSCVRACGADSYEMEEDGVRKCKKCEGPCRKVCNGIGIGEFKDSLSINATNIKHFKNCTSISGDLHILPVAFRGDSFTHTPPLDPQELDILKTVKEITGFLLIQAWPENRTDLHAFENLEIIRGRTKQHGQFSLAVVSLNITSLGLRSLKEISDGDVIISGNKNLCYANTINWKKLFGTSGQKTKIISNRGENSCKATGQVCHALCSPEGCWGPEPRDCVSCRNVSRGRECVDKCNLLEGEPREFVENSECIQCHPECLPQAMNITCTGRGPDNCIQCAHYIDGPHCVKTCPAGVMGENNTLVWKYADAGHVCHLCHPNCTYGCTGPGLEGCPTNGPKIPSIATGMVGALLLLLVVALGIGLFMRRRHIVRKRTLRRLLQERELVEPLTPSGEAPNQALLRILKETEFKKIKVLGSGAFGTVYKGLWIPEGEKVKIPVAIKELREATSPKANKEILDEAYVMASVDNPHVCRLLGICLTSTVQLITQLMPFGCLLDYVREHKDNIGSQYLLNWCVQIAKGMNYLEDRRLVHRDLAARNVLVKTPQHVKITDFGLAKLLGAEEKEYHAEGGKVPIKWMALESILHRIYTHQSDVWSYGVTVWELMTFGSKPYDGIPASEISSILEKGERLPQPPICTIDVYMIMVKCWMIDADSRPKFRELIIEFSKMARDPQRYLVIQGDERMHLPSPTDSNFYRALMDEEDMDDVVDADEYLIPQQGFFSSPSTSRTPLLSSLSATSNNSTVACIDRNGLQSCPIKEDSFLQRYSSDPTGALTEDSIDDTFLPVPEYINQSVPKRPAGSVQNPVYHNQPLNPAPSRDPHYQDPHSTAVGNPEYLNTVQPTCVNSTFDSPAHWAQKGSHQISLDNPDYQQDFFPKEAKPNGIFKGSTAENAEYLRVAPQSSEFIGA
Assay [8] deals with Follistatin-related protein 3 (Homo sapiens) (UniProt O95633). As to the kind of experiment: FSTL3 binders on small-molecule microarrays, primary screen, biochemical, small-molecule microarray, 635 nm fluorescence (AID 1105).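 Also: score merges emission near 667 nm and signal to noise per printed spot across three slides.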 To be noted: FSTL3 binding, higher = more signal.
Follistatin-related protein 3 (Homo sapiens), sequence (O95633 whole entry, looked up): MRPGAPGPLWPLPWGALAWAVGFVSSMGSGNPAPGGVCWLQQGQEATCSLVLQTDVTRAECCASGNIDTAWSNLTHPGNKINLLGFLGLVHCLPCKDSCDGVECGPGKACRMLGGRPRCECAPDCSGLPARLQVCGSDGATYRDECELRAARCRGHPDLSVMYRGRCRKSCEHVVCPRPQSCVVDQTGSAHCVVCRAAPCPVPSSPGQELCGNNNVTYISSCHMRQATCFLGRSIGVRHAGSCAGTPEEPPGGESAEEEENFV
The target in assay [9] is Dickkopf-related protein 1 (Homo sapiens) (UniProt O94907). As to the kind of experiment: DKK1 binders on small-molecule microarrays, primary screen, biochemical, small-molecule microarray, 635 nm fluorescence scan (AID 1106).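 Also: score merges emission near 667 nm with signal to noise over three replicate slides.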 To be noted: DKK1 binding, higher = more signal.
Dickkopf-related protein 1 (Homo sapiens), sequence (O94907 whole entry, looked up): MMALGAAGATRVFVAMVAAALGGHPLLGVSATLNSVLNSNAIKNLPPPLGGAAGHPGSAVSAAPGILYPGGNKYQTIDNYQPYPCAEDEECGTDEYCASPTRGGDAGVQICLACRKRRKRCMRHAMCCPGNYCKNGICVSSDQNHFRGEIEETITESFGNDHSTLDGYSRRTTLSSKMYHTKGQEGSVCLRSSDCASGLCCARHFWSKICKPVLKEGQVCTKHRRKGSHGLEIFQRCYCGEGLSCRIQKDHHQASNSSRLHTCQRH
The subject of assay [10] is Inhibin beta A chain (activin A). Description: INHBA (activin A) binders on microarrays, primary screen, biochemical, small-molecule microarray, 635 nm fluorescence scan (AID 1107).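 Also: mouse activin A protein probed at 4.33 µg/mL on printed slides; score merges bound-protein fluorescence near 667 nm with spot signal-to-noise.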 Particulars: small-molecule microarray binding, higher = more signal.

Activity calls are given as the source filed them.

Fibroblast growth factor 10 (Homo sapiens), sequence (O15520 whole entry, looked up): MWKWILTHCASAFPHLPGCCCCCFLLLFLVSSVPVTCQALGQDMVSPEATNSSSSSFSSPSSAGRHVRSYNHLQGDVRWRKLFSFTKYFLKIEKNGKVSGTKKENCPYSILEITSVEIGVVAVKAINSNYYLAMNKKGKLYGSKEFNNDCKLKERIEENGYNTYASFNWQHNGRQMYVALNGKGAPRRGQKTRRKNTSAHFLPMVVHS

Consider `C=CCC(OC(C)=O)[C@@H]1[C@@H](N(Cc2ccc(-c3cccc(C(F)(F)F)c3)o2)C(=O)Cc2ccc(OC)cc2)c2cc(OCCCO)ccc2N1C(=O)c1ccc(-c2ccccc2)cc1` (stereo not given in full), for which the composite z-score in assay [1] was -0.318; in assay [2], -0.0755; in assay [3] it was 0.541; in assay [5], -0.165; in assay [6] it was -0.522; in assay [7], -0.577. Further, the composite z-score in [8] was -0.119; in assay [9] it was -0.434; in assay [10], 1.39. For the same compound, the z-score in assay [4] was -1.13 (inactive).

Take `COc1ccc([Si](C)(C)[C@@H]2[C@@H](CCO)O[C@]3(C(=O)N(Cc4ccccc4)c4ccc(N5C(=O)c6cccc7cccc5c67)cc43)[C@H]2C)cc1`: the composite z-score was 1.42 in assay [1]; 0.0194 in [2]; 0.42 in assay [3]; -0.231 in [5]; -0.642 in [6]; -0.0299 in [7]. Also, the composite z-score is -0.448 in assay [8], -0.0876 in [9] and -0.344 in assay [10]. For the same compound, in [4], the z-score is -0.884 (inactive).

On to `CC1=C2[C@@H](CCc3ccccc3)OB(O)C[C@@H]2[C@@H]2C(=O)N(C)C(=O)[C@@H]2C1`, for which the composite z-score was -0.186 in assay [1]; -0.232 in [2]; -0.223 in assay [3]; 0.985 in assay [5]; 0.443 in assay [6]; 0.135 in [7]. The composite z-score was determined as 0.451 in assay [8], 0.521 in assay [9] and 0.273 in assay [10]. Moreover, the z-score in [4] was 0.305 (inactive).

With `CC(C)[Si](C#C[Si](C(C)C)(C(C)C)C(C)C)(O[C@H](c1ccccc1)c1cn(Cc2ccccc2)nn1)C(C)C`, the composite z-score in assay [1] is 0.144; in [2] it was -0.138; in assay [3], -0.465; in assay [5], 0.279; in assay [6], 0.654; in [7], 0.392. Moreover, the composite z-score in assay [8] came to 0.628; in assay [9] it was 0.405; in [10], 0.218. Besides, in [4], the z-score is 0.501 (inactive).

As for `O=C1N(CCS(=O)(=O)c2ccccc2)c2ccccc2[C@H]2OC(c3ccc(OCCCO)cc3)=N[C@@]12Cc1ccccc1`, the composite z-score in [1] was 1.29; in assay [2] it was 1.1; in assay [3], 1.08; in assay [5], 0.896; in [6], 1.05; in assay [7], 1.03. The composite z-score in [8] was 1.1; in assay [9] it was 1.04; in assay [10], 1.04. Besides, in assay [4], the z-score is -1.49 (inactive).

As to `COC(=O)C1(CC(C)C)C=C2C(=C(c3ccccc3)C(=O)C2C)CN1` (stereo not given), the composite z-score in assay [1] was 0.055; in assay [2], 1.49; in [3], 1.36; in assay [5] it was 0.896; in assay [6], -0.713; in [7], 0.233. The composite z-score was 0.261 in assay [8], -1.19 in assay [9] and 1.53 in [10]. The z-score in assay [4] is 1.45 (inactive).

Turning to `O=C1C2C=CC(C(O)C3CC=CCC3)N(Nc3ccccc3)C2C(=O)N1c1ccccc1` (stereo not given), the composite z-score in [1] was 1.33; in assay [2], 1.13; in assay [3], 1.12; in [5], 0.154; in assay [6] it was 0.466; in assay [7] it was 0.303. For the same compound, the composite z-score worked out at 1.03 in assay [8], 0.333 in [9] and 1.68 in assay [10]. Also, in assay [4], the z-score is -0.225 (inactive).

With `COC(=O)C(CC#Cc1ccc2c(c1)[C@]1(C(=O)N2)[C@H](c2ccc(O)cc2)N2[C@H](c3ccccc3)[C@H](c3ccccc3)OC(=O)[C@H]2[C@@H]1C(=O)NC[C@H](O)c1ccccc1)C(=O)OC`, the composite z-score was -0.282 in assay [1]; 0.6 in [2]; 0.405 in assay [3]; 0.986 in assay [5]; 1.11 in [6]; 0.588 in [7]. The results for the composite z-score in assay [8], in assay [9] and in [10] were 0.523, 0.432 and 0.335, respectively. The z-score in [4] was 0.0183 (inactive).

In the case of `C=CCNC(=O)[C@@H]1[C@H]2C(=O)O[C@H](c3ccccc3)[C@H](c3ccccc3)N2[C@H](c2ccc(O)cc2)[C@@]12C(=O)N(C(=O)OCCOC)c1ccc(C#CC3=CCCCC3)cc12`, the composite z-score in assay [1] was 1.04; in assay [2] it was -0.122; in assay [3], -0.294; in assay [5] it was 0.965; in assay [6], 1.29; in assay [7], 0.714. The composite z-score in [8] came to 1.09; in assay [9] it was 0.53; in assay [10] it was 0.492. Also, the z-score in assay [4] is -1.19 (inactive).

For `COC(=O)C1=CC(CCCO)=CC(c2cccs2)N(C)C=C1C(=O)OC` (stereo not given), the composite z-score in assay [1] is 1.52; in [2] it was 0.122; in assay [3], 0.187; in assay [5], -0.604; in assay [6], -1.39; in [7], -0.904. The composite z-score in assay [8] is 0.0507; in assay [9], -0.442; in assay [10] it was 0.788. Also, in assay [4], the z-score is 0.844 (inactive).

`C=CC[C@@]1(C(=O)NCCCOC)N=C(c2ccc(OCCCO)cc2)O[C@@H]1c1ccccc1N=[N+]=[N-]`: the composite z-score in assay [1] is 0.826; in assay [2], 0.648; in assay [3], 0.999; in assay [5], 0.919; in assay [6], 0.595; in assay [7] it was -0.276. Also, the composite z-score was 0.45 in [8], -0.178 in assay [9] and 0.961 in [10]. Besides, the z-score in assay [4] is 0.0875 (inactive).

With `COC(=O)C/C=C/C[C@]1(O)C(=O)N(C)c2ccccc21`, the composite z-score is -0.262 in assay [1]; -0.299 in assay [2]; -0.802 in [3]; 0.791 in assay [5]; 0.605 in assay [6]; 0.784 in assay [7]. The composite z-score in assay [8] was 0.616; in assay [9], 0.949; in [10] it was 0.587. Further, the z-score in assay [4] was -1.38 (inactive).

For the compound `CCCCCCc1nc(Cc2cc(OC)c(OC)c(OC)c2)cc2c1[Si](C(C)C)(C(C)C)OC2`, the composite z-score in assay [1] was 0.209; in [2] it was -0.227; in assay [3], -0.623; in assay [5], 0.124; in assay [6], -0.195; in [7], 0.192. The figures for the composite z-score in assay [8], in [9] and in assay [10] were 0.494, 0.5 and 0.881, respectively. In addition, the z-score in [4] was -0.393 (inactive).

`Cc1ccc(N2C(=O)c3ccccc3[C@@H](C(=O)NCCCN(C)C)[C@@H]2c2ccc(CO)cc2)nc1`: the composite z-score in assay [1] was 0.451; in assay [2] it was 1.51; in [3], 0.824; in [5], -0.514; in assay [6], -0.298; in assay [7], 0.239. In addition, the composite z-score in assay [8] is 0.102; in assay [9], -0.06; in [10], -0.153. Besides, the z-score in [4] was -0.556 (inactive).

For the compound `C[N+](C)(C)CCCC[C@@H]1NC(=O)[C@@H]2C[C@H](C(=O)NCCCCCCN)[C@H](c3cccc(OCCO)c3)N2C1=O`, the composite z-score in assay [1] turned out to be 1.16; in assay [2], 1.85; in assay [3] it was 1.14; in [5], 0.766; in assay [6], 1.29; in [7], 0.132. Also, the composite z-score in assay [8] stood at 0.776; in [9], 0.695; in assay [10] it was 1.4. In addition, the z-score in assay [4] was -0.111 (inactive).

On to `COCCOC(=O)N1C(=O)[C@@]2(c3cc(C#CC4(O)CCCCCC4)ccc31)[C@H](C(=O)N1CCc3cc(OC)c(OC)cc3C1)[C@H]1C(=O)O[C@H](c3ccccc3)[C@H](c3ccccc3)N1[C@@H]2c1ccc(OCCO)cc1`, for which the composite z-score was 0.868 in assay [1]; -0.208 in assay [2]; -0.219 in assay [3]; 0.891 in assay [5]; 1.3 in [6]; 0.626 in assay [7]. For the same compound, the composite z-score in assay [8] amounted to 1.04; in assay [9], 0.95; in assay [10], 0.25. For the same compound, the z-score in assay [4] was 0.058 (inactive).

Regarding `CC(CO)N1C(=O)[C@@H]2[C@H]3C(=O)OCC=C[C@H]3OC23C=CCN(Cn2nnc4ccccc42)C(=O)[C@@H]13` (stereo not given in full), the composite z-score in [1] was 0.996; in assay [2], -0.162; in assay [3] it was 0.238; in assay [5] it was -0.78; in [6], -0.778; in [7], -1.29. Further, the composite z-score in [8] is -1.13; in [9], -0.586; in assay [10], 0.647. For the same compound, the z-score in assay [4] is 1.12 (inactive).
